Results from ChEMBL document CHEMBL3433997, “St. Jude Leishmania screening dataset” (2016).
“And” between values parts separate entries of the source, which are not always exact repeats. Equal values may be shown once.

Columns and labels:
Type in all cases: functional
[1] = biological target: Solute carrier family 2, facilitated glucose transporter member 1 (Homo sapiens) (UniProt P11166); assay: ST_JUDE_LEISH: Cytotoxicity at 2uM final concentration against transgenic Leishmania Mexicana promastigotes LmGLUT1 that are glucose transport deficient and complemented with the human glucose transporter GLUT1. Activity is measured by DNA content using SYBR green in vitro
[2] = biological target: Hexose transporter 1 (Plasmodium falciparum) (UniProt O97467); assay: ST_JUDE_LEISH: Cytotoxicity at 2uM final concentration against transgenic Leishmania Mexicana promastigotes LmPfHT that are glucose transport deficient and complemented with the Plasmodium falciparum hexose transporter. Activity is measured by DNA content using SYBR green in vitro
[3] = biological target: Glucose transporter (Leishmania mexicana) (UniProt O61059); assay: ST_JUDE_LEISH: Cytotoxicity at 2uM final concentration against transgenic Leishmania Mexicana promastigotes LmGT2 that are glucose transport deficient and complemented with the L. Mexicana glucose transporter 2. Activity is measured by DNA content using SYBR green in vitro

Sequence of Solute carrier family 2, facilitated glucose transporter member 1 (Homo sapiens) (P11166 whole entry): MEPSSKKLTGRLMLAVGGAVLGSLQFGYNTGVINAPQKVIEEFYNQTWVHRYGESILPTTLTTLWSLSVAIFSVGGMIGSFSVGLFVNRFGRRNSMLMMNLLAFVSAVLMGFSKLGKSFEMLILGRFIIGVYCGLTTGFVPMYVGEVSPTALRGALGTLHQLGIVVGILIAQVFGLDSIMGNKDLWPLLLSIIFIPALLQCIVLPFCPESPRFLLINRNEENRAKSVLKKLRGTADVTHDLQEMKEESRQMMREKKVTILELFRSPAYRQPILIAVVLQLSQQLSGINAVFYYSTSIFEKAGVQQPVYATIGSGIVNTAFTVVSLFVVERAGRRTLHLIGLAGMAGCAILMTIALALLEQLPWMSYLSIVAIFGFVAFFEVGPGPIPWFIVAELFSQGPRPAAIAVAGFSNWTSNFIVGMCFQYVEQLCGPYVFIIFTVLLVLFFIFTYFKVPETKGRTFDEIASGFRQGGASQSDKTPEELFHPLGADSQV

| SMILES | inhibition [1] | inhibition [2] | inhibition [3] |
| --- | --- | --- | --- |
| CCOC(=O)c1c(C)n(C2CCCCCC2)c2cc(Br)c(O)cc12 | 2.52% | 0.67% | 4.54% |
| COC(=O)/C=C/c1ccc(CC(C)NCC(O)c2cccc(C(F)(F)F)c2)cc1 (centres undefined) | 0.9% and -0.04% | -2.11% and 0.7% | -1.59% and -0.73% |
| COC(=O)c1ccc(C[C@@H](C)NC[C@H](O)c2cccc(C(F)(F)F)c2)cc1 | 3.2% | 4.43% | 0.45% |
| CN(C)CCCOc1ccc(CN2CCC(c3c[nH]c4ccc(NCC5CCCCC5)cc34)CC2)cc1 | 3.02% | 3.5% | 3.06% |
| CC(=O)C1(c2ccccc2)CCN(CCC2(c3ccc(Cl)c(Cl)c3)CN(C(=O)Nc3cc(F)cc(F)c3)CCO2)CC1 (centres undefined) | 2.31% | 2.4% | -0.62% |
| COc1ccccc1CC(C)NCC(O)c1cccc(Cl)c1 (centres undefined) | -0.34% | 4.23% | 1.87% |
| O=C(NC1CCC(CN2CCC(c3c[nH]c4ccccc34)CC2)CC1)c1ccc(-c2ccccc2[N+](=O)[O-])o1 (centres undefined) | 3.68% | 1.85% | -0.67% |
| COc1ccc(CN2CCN(CCOC(c3ccccc3)c3ccccc3)CC2)c(O)c1 | 3.13% | 2.42% | 0.74% |
| OC(CNC1CCCCCCC1)c1ccc(Cl)c(Cl)c1 (centres undefined) | 1.96% | 2.06% | 2.43% |
| CN(C)CCC(=O)c1ccccc1 | 3.21% | 4.48% | 1.99% |
| N#Cc1ccc(N(CCCO)Cc2ccccc2C(F)(F)F)cc1C(F)(F)F | -1.34% | -1.78% | -0.99% |
| CN(c1cc(NC(=O)c2ccccc2)ccn1)C1CCN(Cc2cccc(F)c2)CC1 | 1.23% | 4.2% | 2.33% |
| Cc1ccc(-n2nc(C)c3c2NC(=O)CSC3c2ccsc2)cc1 (centres undefined) | 9.48% | 13.5% | 11% |
| Cc1ccc(C[C@@H](C)NC[C@H](O)c2cccc(C(F)(F)F)c2)cc1 | 3.18% | 3.1% | 2.92% |
| CC(=O)Nc1ccc(CN2CCC(N(C)c3cc(NC(=O)c4cccc(F)c4)ccn3)CC2)cc1 | -0.4% | -0.05% | 0.23% |
| O=C(/C=C/c1ccccc1Cl)NC1CCC(CN2C3CCC2CC(c2c[nH]c4ccccc24)C3)CC1 (centres undefined) | 2.84% | -0.31% | 5.5% |
| CC(C)CNCc1cccc(-c2ccc(CN(C(=O)Nc3ccccc3)C3CCN(Cc4ccccc4)CC3)cc2)c1 | 2.16% | 2.2% | 2.04% |
| O=C(/C=C/c1cc(C(F)(F)F)ccc1F)N1CCC(CN2CCC(c3c[nH]c4ccccc34)CC2)CC1 | 1.52% | 1.34% | -1.26% |
| O=C(NC1CCC(N2CCC3(CC2)C(=O)NCN3c2ccccc2)CC1)c1cc2ccccc2[nH]1 (centres undefined) | -0.44% | -0.89% | 0.13% |

| SMILES | inhibition [1] | inhibition [2] | inhibition [3] |
| --- | --- | --- | --- |
| COC(C(=O)OCCC1CCCN1C)(c1ccccc1)c1ccccc1 (centres undefined) | -0.93% | -0.75% | -4.58% |
| CCC(C)CN1CCC(N(C)c2cc(NC(=O)c3ccc(F)cc3)ccn2)CC1 (centres undefined) | -0.37% | 0.64% | 2.38% |
| CC(C)NC(=O)Cn1cc(C2CCN(CC3CCN(C(=O)/C=C/c4ccc(Cl)c(Cl)c4)CC3)CC2)c2ccccc21 | 1.44% | 0.25% | 1.41% |
| CN1C(=O)[C@H](NC(=O)[C@@H](Cc2ccccc2)NC(=S)Nc2ccccc2)N=C(c2ccccc2)c2ccccc21 | 1.25% | 0.57% | 1.74% |
| NC(=O)CN1CC=C(c2c[nH]c3ccc(Br)cc23)CC1 | -1.87% | 0.93% | 0.77% |
| CCOC(C(=O)OCC1CCCN1C(C)C)(c1ccccc1)c1ccccc1 (centres undefined) | 3.57% | 3.09% | 1.53% |
| CCOc1ccc(CN(CCc2ccc3c(c2)OCO3)Cc2cc(OC)ccc2O)cc1 | 4.49% | 4.01% | 6.07% |
| CC[C@H]1CN2CCc3cc(OC)c(OC)cc3[C@@H]2C[C@@H]1C[C@H]1NCCc2c1cc(OC)c(O)c2I | 93.9% | 96.6% | 90% |
| Cc1ccc(C2(O)CC3CCC(C2)N3C)cc1 (centres undefined) | 2.44% | 2.72% | 3.25% |
| CC[C@H]1CN2CC[C@@H]1C[C@H]2[C@H](O)c1cc(N2CCC(c3ccccc3)CC2)nc2ccc(OC)cc12 | 8.84% | 6.56% | 2.67% |
| CCCCCCc1cc(O)c2c3c(c(=O)oc2c1)CCN(C)C3 | 7.26% | 4.97% | 6.76% |
| CN(c1ccc(NC(=O)CCOc2ccccc2)cc1)C1CCN(Cc2cccc(O)c2)CC1 | 1.64% | -0.45% | -0.97% |
| CCCCCC(C)C(C)c1cc(O)c2c(c1)OC(C)(C)c1cnccc1-2 (centres undefined) | -1.41% | 0.7% | -1.32% |
| CC(C)CNCc1ccc(-c2ccc(CN(C(=O)Nc3ccccc3)C3CCN(Cc4ccccc4)CC3)cc2)cc1 | 3.1% | 2.41% | 4.94% |
| CN(c1cc(NC(=O)c2ccc(F)cc2)ccn1)C1CCN(Cc2cccc(C#N)c2)CC1 | 3.24% | -2.19% | 5.14% |
| O=C(/C=C/c1ccc(Cl)c(Cl)c1)N1CCC(CN2CCC(c3c[nH]c4cc(C(F)(F)F)ccc34)CC2)CC1 | 2.28% | 3.35% | -0.87% |
| CCc1nc(N)nc(N)c1-c1cccc(Cl)c1 | 2.71% | 2.32% | 3.02% |
| CCCCCCC(C)c1cc(O)c2c(c1)OC(C)(C)c1ccncc1-2 (centres undefined) | 1.12% | 0.89% | -1.19% |
| CCN1CCC2(c3cccc(OC)c3)Cc3nc4ccccc4c(-c4ccccc4)c3CC2C1 (centres undefined) | 3.21% | 1.3% | 2.12% |
